Experimental data taken from paper PMC5540273 (PLoS ONE, 2017).

Key:
Details in all cases: concentration: 1 μM, replicates: in singlicate; n = 1
NIM1 = test system: T1, NIM1
T1 construct: gene MGC42105

NLK = test system: NLK
OSR1 = test system: T2, OSR1
T2 construct: gene OXSR1

PAK1 = test system: PAK1
PAK2 = test system: PAK2
PAK3 = test system: PAK3
PAK4 = test system: PAK4
PAK6 = test system: PAK6
PAK7 = test system: PAK7
PCTK1 = test system: T3, PCTK1
T3 construct: gene CDK16

PCTK2 = test system: T4, PCTK2
T4 construct: gene CDK17

PCTK3 = test system: T5, PCTK3
T5 construct: gene CDK18

PDGFRA = test system: PDGFRA
PDGFRB = test system: PDGFRB
PDPK1 = test system: PDPK1
PFTAIRE2 = test system: PFTAIRE2
PFTK1 = test system: T6, PFTK1
T6 construct: gene CDK14

PHKG1 = test system: PHKG1
PHKG2 = test system: PHKG2
PIK3C2B = test system: PIK3C2B
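Note: KINOMEscan kinase panel screen.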

Row | Compound | %Inh (NIM1) | %Inh (NLK) | %Inh (OSR1) | %Inh (PAK1) | %Inh (PAK2) | %Inh (PAK3) | %Inh (PAK4) | %Inh (PAK6) | %Inh (PAK7) | %Inh (PCTK1) | %Inh (PCTK2) | %Inh (PCTK3) | %Inh (PDGFRA) | %Inh (PDGFRB) | %Inh (PDPK1) | %Inh (PFTAIRE2) | %Inh (PFTK1) | %Inh (PHKG1) | %Inh (PHKG2) | %Inh (PIK3C2B)
1 | Nc1cccc(-c2ccc3c(N)n[nH]c3c2)c1 [GSK2193613] | 0% | 17% | 13% | 2% | 2% | 0% | 0% | 6% | 15% | 0% | 19% | 4% | 9% | 29% | 0% | 13% | 30% | 0% | 11% | 0%
2 | CCn1cnc2c(NCc3ccccc3)ncnc21 [SKF-96418] | 17% | 0% | 0% | 11% | 42% | 0% | 0% | 0% | 0% | 0% | 0% | 0% | 0% | 0% | 0% | 0% | 0% | 0% | 0% | 0%
3 | COc1cccc(C2=C(Nc3cccc(O)c3)C(=O)NC2=O)c1 [SB-390771] | 16% | 15% | 8% | 7% | 5% | 32% | 0% | 100% | 26% | 15% | 0% | 6% | 0% | 20% | 0% | 14% | 22% | 0% | 0% | 0%
4 | O=C(O)C(F)(F)F.O=c1[nH]ccc2nc(N[C@@H]3CCNC3)nc(Nc3ccc4c(c3)S(=O)(=O)CC4)c12 [GSK2181306] | 67% | 28% | 76% | 97.2% | 95.2% | 99.9% | 99.5% | 94.6% | 99.9% | 85% | 71% | 38% | 94.1% | 99.6% | 93.5% | 14% | 14% | 96.9% | 93.7% | 12%
5 | Cn1cc(-c2ccc3c(c2)CCN3C(=O)Cc2cc(F)cc(F)c2F)c2c(N)ncnc21 [GSK2634140] | 8% | 0% | 14% | 16% | 12% | 35% | 0% | 0% | 0% | 6% | 0% | 7% | 59% | 98% | 0% | 3% | 10% | 0% | 0% | 82%
6 | Cl.N#CCc1ccc(Nc2nccc(Nc3ccc(Oc4ccccc4)cc3)n2)cc1 [GW639905] | 14% | 0% | 11% | 0% | 10% | 47% | 0% | 0% | 0% | 0% | 0% | 8% | 31% | 99.6% | 17% | 4% | 0% | 0% | 0% | 0%
7 | CSc1ccc(NC2=C(c3ccc(Cl)cc3)C(=O)NC2=O)cc1 [SB-317658] | 0% | 0% | 6% | 2% | 28% | 36% | 2% | 29% | 0% | 0% | 0% | 0% | 3% | 31% | 17% | 4% | 8% | 0% | 0% | 0%
8 | CN(c1ccc(NC(=O)N2CCN(CCCN3CCOCC3)CC2)cc1)c1ccnc(Nc2ccc(CS(C)(=O)=O)cc2)n1.Cl [GW830899] | 0% | 0% | 0% | 0% | 0% | 0% | 0% | 25% | 2% | 0% | 10% | 0% | 73% | 99.4% | 2% | 14% | 0% | 40% | 0% | 0%
9 | Cc1ccc(Nc2ccnc(Nc3ccc(C)c(F)c3)n2)cc1O.Cl [GW582868] | 3% | 62% | 8% | 0% | 0% | 0% | 0% | 0% | 0% | 0% | 0% | 20% | 3% | 96.9% | 0% | 0% | 1% | 0% | 0% | 0%
10 | Nc1ncnc2scc(-c3ccc(NC(=O)Cc4cc(F)ccc4F)cc3)c12.O=C(O)C(F)(F)F [SB-731254-M] | 0% | 4% | 11% | 7% | 32% | 46% | 0% | 0% | 1% | 2% | 0% | 13% | 99.5% | 99.9% | 41% | 0% | 2% | 6% | 16% | 22%
